Rows were chosen to be rich in hits. Some 8% of all compounds tested hit in one or more screens of this group.
SARS PLP yeast – blocks SARS-CoV papain-like protease in a yeast assay. S. cerevisiae expressing SARS-CoV PLpro, growth rescue. Potency, µM (titrated, usually from 32.9 µM), usual class: activators. 330,000 compounds, 0.19% hits. AID 485353; calls by dose curve; further: nearly all actives have a fitted effect of over 55% in size
FMDV antiviral – blocks foot and mouth disease virus. 410,000 compounds, 1.2% hits. FMDV antiviral cell-based qHTS. Potency, µM (titrated, usually from 57.9 µM), actives largely listed as inhibitors; calls by dose curve; tested in HEK293T cells; further: read-out not given here; nearly all actives have a fitted effect of over 45% in size
LASV entry inh – Lassa virus entry inhibition; Lassa virus pseudotype entry inhibition, cell reporter; Potency, µM (highest dose often 37.9 µM), usual class: inhibitors; 300,000 compounds, 1.2% hits; calls by dose curve; tested in HEK293 cells; further: nearly all actives have a fitted effect of over 50% in size
HCMV antiviral – blocks human cytomegalovirus replication. HFF cells, HCMV-luciferase reporter, 72 h; hits give low values. 410,000 compounds, 4.5% hits. activity change, negative = inhibition, % at 57.5 µM. AID 1259415; in the data active means activity change below about -60%; inconclusive means no clear call, values can overlap the other calls; inactive means above about -39%
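After 16 h attachment at 37C, HFF cells received test compound and HCMV-luciferase (1 PFU/cell); reporter luminescence read 72 h later, data normalized against buffer-only and known inhibitor Salinomycin.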
MARV entry inh – Marburg virus entry inhibition; Marburg virus pseudotyped entry inhibition, cell reporter; Potency, µM (doses to about 37.8 µM), most hits filed as inhibitors; 300,000 compounds, 1.8% hits; calls by dose curve; tested in HEK293 cells
HCV inh – blocks hepatitis C virus; Huh7.5.1 HCVcc-Cre infection, luciferase reporter, 44 h; Potency, µM (series often up to 41.8 µM), usual class: inhibitors; 340,000 compounds, 3.4% hits
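Seed cells (1,000/well) for 4 h; treat with compound and infect with HCVcc-Cre, moi about 0.5. Incubate 44 h, then detect luciferase activity.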
HCV confirm – confirmation of hepatitis C virus inhibitors. shares compounds with HCV inh. Potency, µM (highest dose often 41.8 µM), actives largely listed as inhibitors. 640 compounds, 78% hits. AID 720575. HCVcc-Cre infectious virus cell assay, luciferase, inhibition; further: nearly all actives have a fitted effect of over 80% in size
HCV cytotox – host cell cytotoxicity counter-screen for HCV inhibitors; shares compounds with HCV inh; HCV host cell line cytotoxicity counterscreen; Potency, µM (highest dose often 41.8 µM), actives largely listed as inhibitors; 640 compounds, 22% hits; AID 720576;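 further: 44 h compound exposure; nearly all actives have a fitted effect of over 55% in size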
Each line names hits and unclear results; the compound was inactive in the other large screens (follow-up assays come after a bar, where shown). Unless noted, the call rests on the fitted dose curve; in most records, active means well fitted curve in the direction sought with a large enough effect; inconclusive means small, poorly fitted or top-dose-only effect, or another doubt; inactive means no such curve, though single readings can be large; an effect the other way counts as inactive or inconclusive.

c1ccc2c(N3CCCCCC3)nc(-c3ccncc3)nc2c1	FMDV antiviral inconclusive, HCMV antiviral inconclusive, MARV entry inh inconclusive, HCV inh 8.91µM | HCV confirm 0.01µM | HCV cytotox inactive
O=C(CSc1nccn1Cc1ccccc1)Nc1ccc2c(c1)OCCO2	none (no result: SARS PLP yeast, MARV entry inh, HCV inh)
Cc1ccc(S(=O)(=O)NCc2ccncc2)c(C)c1C	HCMV antiviral -83, MARV entry inh inconclusive, HCV inh 0.79µM | HCV confirm 0.79µM | HCV cytotox inactive
CC(C)CC(=O)Nc1ccc2oc(-c3ccncc3)nc2c1	none
C[C@@H](c1ccccc1)N1C(=O)[C@@H]2[C@H]3[C@H](O)[C@H](O)CC(=NNC(=O)OCc4ccccc4)[C@@H]3CC[C@H]2C1=O	none (no result: SARS PLP yeast, FMDV antiviral, LASV entry inh, HCMV antiviral, HCV inh)
CC(C)N(C(=O)Nc1ccc2nsnc2c1)C(C)C	HCMV antiviral -101.3, HCV inh 4.47µM (no result: LASV entry inh, MARV entry inh) | HCV confirm inactive | HCV cytotox inactive
COc1ccc(O)c(CN2CCC3(CCC(CNC(=O)C4CCCO4)O3)CC2)c1 (centres undefined)	none (no result: SARS PLP yeast, LASV entry inh, HCMV antiviral, MARV entry inh, HCV inh)
COc1ccc(NC(=O)C2CCCCN2N)cc1OCC(C)C (centres undefined)	HCV inh inconclusive (no result: FMDV antiviral) | HCV confirm inconclusive | HCV cytotox inactive
Cc1cnc(C=NNC(N)=S)c2cccc(N)c12	LASV entry inh 8.91µM, MARV entry inh 7.08µM, HCV inh inconclusive (no result: SARS PLP yeast) | HCV confirm inconclusive | HCV cytotox inactive
O=[N+]([O-])c1cc(S(=O)(=O)Nc2ccccc2)ccc1N1CCN(c2ccc(O)cc2)CC1	none
Nc1nonc1N/N=C/c1c(O)ccc2ccccc12	MARV entry inh inconclusive
CCOc1ccccc1OCC(=O)OCC(=O)c1c(N)n(CC(C)C)c(=O)n(C)c1=O	FMDV antiviral inconclusive, HCV inh inconclusive (no result: LASV entry inh, MARV entry inh) | HCV confirm inconclusive | HCV cytotox inactive
CCN(c1cccc(C)c1)S(=O)(=O)c1ccc2[nH]cc(C(=O)NCCCOC)c(=O)c2c1	none (no result: SARS PLP yeast, MARV entry inh, HCV inh)
O=C(Nc1nc2c(F)cc(F)cc2s1)C1CCN(C(=O)c2ccc(F)cc2)CC1	none
Fc1ccccc1Nc1nc(-c2ccncc2)nc2ccccc12	FMDV antiviral inconclusive, LASV entry inh inconclusive, MARV entry inh inconclusive, HCV inh 2.24µM | HCV confirm 8.87µM | HCV cytotox inactive
Cc1ccccc1Cn1cc(CCC(=O)NCc2cccc(Br)c2)c2ccccc21	none (no result: SARS PLP yeast, MARV entry inh, HCV inh)
Cc1cc(NCc2ccccn2)n2nc(C)c(-c3ccc(Cl)cc3)c2n1	LASV entry inh inconclusive, HCMV antiviral -99, MARV entry inh 10µM, HCV inh 4.5µM | HCV confirm 11µM | HCV cytotox inactive
Cc1cc(CSc2ccc(Cl)cc2)ccc1N	HCV inh 3.98µM (no result: SARS PLP yeast) | HCV confirm 6.28µM | HCV cytotox inactive
S=c1nc(C2COc3ccccc3O2)[nH][nH]1 (centres undefined)	none
CC(Oc1ccc(Cl)cc1Cl)c1nc(-c2ccc(NC(=O)c3ccncc3)cc2)no1 (centres undefined)	FMDV antiviral 15.8µM, LASV entry inh inconclusive, HCMV antiviral -100.7, MARV entry inh inconclusive, HCV inh 2.82µM | HCV confirm 7.05µM | HCV cytotox 11.2µM
Cc1ccc(CSc2nccc(-c3c(C)nc4ccccn34)n2)cc1	FMDV antiviral inconclusive, HCV inh 5.62µM (no result: LASV entry inh, MARV entry inh) | HCV confirm 25µM | HCV cytotox inactive
O=C(c1ccco1)N(Cc1cc2cc3c(cc2nc1N1CCOCC1)CCC3)CC1CCCO1 (centres undefined)	none (no result: SARS PLP yeast, LASV entry inh, HCMV antiviral, MARV entry inh, HCV inh)
Cc1ccc(C(=O)Nc2nnc(-c3ccco3)o2)cc1	LASV entry inh inconclusive, MARV entry inh inconclusive
Cc1ccc(NC(=O)c2ccccc2-c2ccc(C(F)(F)F)cc2)cc1S(=O)(=O)N1CCOCC1	LASV entry inh inconclusive, MARV entry inh inconclusive, HCV inh inconclusive
C=CCNc1nc(N)c([N+](=O)[O-])c(Nc2ccccc2OC)n1	HCV inh 6.3µM | HCV confirm 22µM | HCV cytotox inactive
N#C/C(=C\c1cc([N+](=O)[O-])c(N2CCCCC2)cc1N1CCCCC1)c1nn(-c2ccccc2)c(N)c1C#N	SARS PLP yeast inconclusive, HCV inh inconclusive | HCV confirm 9.95µM | HCV cytotox inactive
CC(=O)N(C)c1ccc(OCC(O)Cn2c3ccc(Cl)cc3c3cc(Cl)ccc32)cc1 (centres undefined)	FMDV antiviral inconclusive, LASV entry inh inconclusive, MARV entry inh 11.2µM, HCV inh 0.891µM (no result: HCMV antiviral) | HCV confirm 3.96µM | HCV cytotox 28µM
O=C(Nc1cccc(C(F)(F)F)c1)C1CCN(S(=O)(=O)c2ccc(N3CCCC3=O)cc2)CC1	FMDV antiviral inconclusive, HCMV antiviral -65.7, HCV inh 6.31µM (no result: LASV entry inh, MARV entry inh) | HCV confirm 8.87µM | HCV cytotox 14.1µM
Cc1cc(Cl)ccc1OCC(=O)Nc1ccccc1CO	LASV entry inh inconclusive, HCV inh 3.16µM | HCV confirm 7.91µM | HCV cytotox inactive
COc1ccc(C2=C(C(C)=O)Sc3nnc(-c4ccc(Cl)cc4)n3N2C(C)=O)cc1OC	LASV entry inh inconclusive (no result: SARS PLP yeast, MARV entry inh, HCV inh)
COc1cccc(/C=N/n2c(SC)nnc2-c2ccccc2)c1O	LASV entry inh inconclusive, MARV entry inh inconclusive, HCV inh inconclusive
CN(C(=O)COC(=O)/C=C/c1ccc2c(c1)OCO2)c1c(N)n(Cc2ccccc2)c(=O)[nH]c1=O	none
C=CCn1c(=O)c(C(=O)NCCc2ccccc2)c(O)c2ccccc21	HCMV antiviral inconclusive, HCV inh inconclusive (no result: FMDV antiviral)
Cc1cnc(NC(=O)C2CC(=O)N(c3cccc(Cl)c3)C2)s1 (centres undefined)	HCMV antiviral -99, HCV inh 3.2µM (no result: LASV entry inh, MARV entry inh) | HCV confirm 8.9µM | HCV cytotox 3.5µM
Cc1cccc(NC(=O)CCCn2c(C)c3cnn(-c4ccccc4)c(=O)c3c2C)c1C	none (no result: SARS PLP yeast, HCV inh)
CCc1cccc(-n2nnc(-c3nc(-c4cccs4)no3)c2N)c1	none (no result: SARS PLP yeast, MARV entry inh, HCV inh)
COc1ccccc1NC(=O)c1ccc(SCC(=O)NCc2ccccc2Cl)c([N+](=O)[O-])c1	HCV inh inconclusive | HCV confirm inconclusive | HCV cytotox inactive
CCN(CC)S(=O)(=O)c1ccc(OC)c(NC(=O)CSc2cc(Cl)ccc2Cl)c1	LASV entry inh inconclusive, HCMV antiviral inconclusive, MARV entry inh inconclusive, HCV inh inconclusive | HCV confirm 22.3µM | HCV cytotox inactive
Cn1c(OCc2cccnc2)nc2c1c(=O)n(Cc1ccc(Br)cc1)c(=O)n2C	FMDV antiviral inconclusive, HCV inh inconclusive
COC(=O)c1c(OCc2ccccn2)cc(=O)n2c1CCN(Cc1cccc(C(F)(F)F)c1)CC2	none (no result: SARS PLP yeast, LASV entry inh, HCMV antiviral, MARV entry inh, HCV inh)
N=c1c(C(=O)NCc2ccc3c(c2)OCO3)cc2c(=O)n3ccccc3nc2n1Cc1cccnc1	HCV inh 6.31µM | HCV confirm 14.1µM | HCV cytotox inactive

Screening results as filed in PubChem.
